STAT3 inh: inhibitors of IL-6 induced STAT3 signaling; 0.89% of 190,000 active; U3A cells, IL-6 STAT3-luciferase reporter, luminescence; host cell line lacks STAT1; inhibition, % at 5.5 µM;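 active = inhibition above the mean inhibition across all screened compounds plus 3 SD, cut at about 44% in these data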;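 also: 0% = DMSO only wells and 100% = 100 µM nifuroxazide control wells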
Platelet DG rel: platelet dense granule release activity. human platelet-rich plasma, SFLLRN dense granule ATP release, luminescence. inhibition, %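 (compounds screened at 7.5 µM in platelet-rich plasma)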. 0.22% of 300,000 active;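 active = mean replicate score, as percent of positive control, at or above 50; inconclusive = mean below 50 but at least one replicate at or above 50; inactive = mean and every replicate below 50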
PPC-1+TRAIL kill: PPC-1 cancer cell killing with TRAIL present; PPC-1 cells + TRAIL, ATPLite viability luminescence; cell killing (% activity), % at 4 µM or 5 µM; 0.41% of 220,000 active; AID 1443;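 active = cell killing above 50% in the first pass at 4 µM, then a duplicate retest at 5 µM averaging 50% or more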;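 also: plate controls were cells with TRAIL plus DMSO for no effect and medium-only wells lacking cells for full effect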
C8 TRAIL sens: caspase-8 TRAIL sensitization | NB7+C8 cells + TRAIL, ATPlite viability luminescence | inhibition (viability loss, TRAIL sensitization), % at 10 µM | 1% of 360,000 active | AID 624354;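 active = compounds causing at least 50% loss of cell viability in the single-dose screen, relative to plate controls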
STAT1 inh: inhibitors of IFN-gamma induced STAT1 signaling; NIH 3T3 STAT1-luciferase reporter, luminescence; inhibition, % at 5.5 µM; 0.35% of 200,000 active;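 active = inhibition above a set limit, the mean inhibition across all tested compounds plus 3 SD, cut at about 34% in these data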;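 also: 0% = IFN-gamma with DMSO and 100% = IFN-gamma with 300 µM nifuroxazide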
An asterisk follows results filed as active; ? = inconclusive; . = not tested or not shown. Hits are enriched below; roughly 1.6% of the tested compounds scored in any of these assays.

SMILES	STAT3 inh	Platelet DG rel	PPC-1+TRAIL kill	C8 TRAIL sens	STAT1 inh
CCCNC(=O)c1cc(C2CCCN(C(=O)c3ccccc3)C2)on1 (centres undefined)	.	.	.	-5.4	.
Nc1c(-c2ccccc2)cnn1-c1ccccc1	.	14.3	.	54.0*	.
O=C(CCNC(=O)c1ccc([N+](=O)[O-])cc1)NCc1ccco1	.	.	.	-8.1	.
c1cncc(CN2CCN(c3cc(-c4cnc5ccccc5c4)nc4ccnn34)CC2)c1	.	.	.	-2.1	.
O=C(c1ccc2c3n(nc2c1)-c1ccc(Cl)cc1CO3)N1CCOCC1	.	10.4	29.5	26.3	.
COc1ccccc1C(=O)NNC(=O)c1cccc(F)c1	9.8	5.3	9.9	21.4	-50.9
C[C@H](CO)N1C[C@H](C)[C@@H](CN(C)Cc2ccncc2)OCc2cnnn2CCCC1=O	.	.	.	-4.5	.
Cc1cc(NC(=O)CSc2cn(CC(=O)N(C(C)C)C(C)C)c3ccccc23)no1	.	-12.0	.	-8.5	.
CC1CCN(S(=O)(=O)c2ccc3c(c2)C(=NO)c2cc(S(=O)(=O)N4CCC(C)CC4)ccc2-3)CC1	-41.6	.	97.0*	95.3*	10.1
Cc1nc2c(ccc3nc(NC(=O)c4ccc5c(c4)OCCO5)sc32)s1	34.6	4.0	46.5	79.8*	-74.7
CCN(CC)c1ccc(/C=N/NC(=O)c2ccoc2C)cc1	.	67.5*	-2.9	15.9	.
COc1ccc(-c2nn(-c3ccccc3)cc2/C=N/N2C(=O)CSC2=S)cc1	-5.2	-10.1	-11.8	69.2*	-9.2
COc1cccc(CN2CCC(C(=O)NC(C)c3cccc4ccccc34)CC2)c1 (centres undefined)	.	.	.	10.9	.
Oc1ccccc1C=NCCN1CCN(CCN=Cc2ccccc2O)C1c1ccccc1O (centres undefined)	.	.	.	1.3	.
Cc1cc(C)c(S(=O)(=O)N(C)CC(=O)N2CCCC2)c(C)c1	.	.	.	3.5	.
CC(=O)OC[C@]12CC[C@H]3[C@@](C)(CC[C@H]4C(C)(C)CCC[C@]34C)[C@@H]1CC(C1=CC(=O)OC1O)O2 (some centres undefined)	.	.	.	84.4*	.
Nc1nc(=O)n(C2CC(O)C(CO)O2)cc1Cl (centres undefined)	.	.	.	-0.8	.
O=C(/C=C/Nc1ccc(Oc2ccccc2)cc1)c1ccco1	34.2	53.4*	49.0	46.0	-46.3
NC(=O)c1ccccc1N/C=C/C(=O)c1ccco1	1.5	6.8	18.6	12.3	-36.5
CC(=O)N(Cc1ccc(F)cc1)C1=C(NCCc2ccccc2)C(=O)c2ccccc2C1=O	3.6	2.4	47.5	89.4*	1.1
CCOC(=O)c1cnc2c(-c3ccc(Cl)cc3)cnn2c1C	11.9	4.2	.	51.2*	-21.9
Cc1oc2c(c1C(=O)N1CCC(C)CC1)C(=O)c1ccccc1C2=O	7.7	-14.8	12.9	.	-5.4
Cc1ccccc1/C(N)=N/OC(=O)/C=C/c1ccccc1	-3.3	-4.4	10.5	93.7*	-24.8
ON1C(c2ccc(Cl)cc2Cl)N(O)[C@H]2CCCC[C@H]21 (some centres undefined)	10.7	-2.0	12.8	-5.8	-0.5
NC(=O)NC(CC(=O)NNC(=O)c1cccs1)c1ccc(Cl)cc1 (centres undefined)	.	.	.	3.0	.
SMILES	STAT3 inh	Platelet DG rel	PPC-1+TRAIL kill	C8 TRAIL sens	STAT1 inh
Cc1cccc(NC(=S)NC(=O)c2oc3ccccc3c2C)n1	.	2.1	.	64.0*	.
COc1ccc(N2CCN(C(=O)C(=O)c3cccc([N+](=O)[O-])c3)CC2)cc1	.	.	.	0.6	.
CN(C)c1ccc(-c2csc(C(C)(O)c3ccc(F)c(F)c3)n2)cc1 (centres undefined)	.	.	.	7.4	.
CC(=O)N(Cc1ccc(F)cc1)c1cccc(C)c1C	0.2	0.2	10.4	-7.1	-4.4
CCc1c(C)c(C#N)c2nc3ccccc3n2c1Cl	-1.7	13.1	60.1*	.	-1.7
COc1ccc(Cc2c(C3CCCCC3)nc3c(Cl)cc(C(F)(F)F)cn23)c(C)c1	.	.	.	-4.4	.
CCCCCCNC(=O)c1c(O)c2cccc3c2n(c1=O)CCC3	4.4	6.9	26.4	-9.5	-8.0
O=C(/C=C/c1ccco1)Nc1scc(-c2ccccc2)c1C(=O)O	.	4.3	48.0	54.3*	.
O=C(O)c1ccc(CNCc2ccc(F)cc2)cc1	1.9	-6.6	-4.3	2.6	-10.0
NC(CCCCc1ccccc1)c1cccc2ccccc12 (centres undefined)	.	49.9*	.	.	.
O=C(/C=C/c1ccc(Cl)cc1)c1ccc([N+](=O)[O-])o1	.	-0.4	.	59.8*	.
Cc1cccc(NC(=S)NC(=O)c2ccc(-c3ccccc3)cc2)n1	.	-3.3	.	59.4*	.
COc1ccc(N2CCN(c3nc4c(c(=O)n(C)c(=O)n4C)n3Cc3ccccc3)CC2)cc1	12.9	50.2*	4.4	-5.6	25.2
O=[N+]([O-])c1ccc(-[n+]2ccc3ccccc3c2)c([N+](=O)[O-])c1	.	4.8	.	54.6*	.
COc1ccc(-c2nnc(SCC(=O)NC(=O)Cc3ccccc3)n2C)cc1	.	.	.	-4.2	.
COc1ccc(-c2cc(-c3nc4ccccn4c3NCc3ccccc3)ccc2OC)cc1	.	.	.	78.5*	.
Cc1cc(/C=c2\sc3nc4ccccc4n3c2=O)c(C)n1-c1ccc(C(=O)O)cc1	21.4	-4.8	4.7	6.8	-4.8
C(=C\c1ccco1)/c1nc2ccccc2[nH]1	23.4	34.2	15.6	51.3*	-11.8
Cc1ccccc1C(=O)O/N=C(\N)c1cccc([N+](=O)[O-])c1	-20.6	-0.3	35.7	73.6*	-43.4
O=C(Nc1cccc([N+](=O)[O-])c1)c1ccc2ccccc2c1O	.	0.4	27.7	54.0*	.
O=C(NCCCN1CCOCC1)c1ccc2c(c1)N(Cc1ccccc1F)C(=O)c1ccccc1S2=O (centres undefined)	.	-2.2	.	-4.3	.
Cc1cccc(N2CCN(C(=O)c3cc(S(=O)(=O)N4CCCC4)cn3C)CC2)c1C	.	36.2	.	-3.4	.
O=C(N/N=C/c1ccccn1)c1c[nH]c2ccccc12	.	-14.6	18.9	30.7	.
CCC(=O)Nc1cccc(NC(=O)c2ccccc2Br)c1	17.2	41.5	11.1	-0.3	9.5
CC(C)(C)c1ccc(C(=O)Nc2cccc([N+](=O)[O-])c2)cc1	-4.5	-0.7	38.7	54.5*	-34.2
SMILES	STAT3 inh	Platelet DG rel	PPC-1+TRAIL kill	C8 TRAIL sens	STAT1 inh
CCC(C)c1ccc(OCC(=O)Nc2ccc3c(c2)C(=O)NC3=O)cc1 (centres undefined)	.	1.2	.	4.2	.
C=CCOc1ccccc1CN(C(=O)CCl)c1ccc2c(c1)OCO2	.	2.3	.	95.8*	.
COc1cc2c3nnc(-c4ccc(F)cc4)c-3cn(Cc3ccccc3)c2cc1OC	10.7	28.6	27.9	66.7*	-10.3
O=C(N/N=C/C=C/c1ccccc1)c1cc2c(ccc3ccccc32)o1	28.1	1.4	41.2	57.2*	0.5
CCc1nc2c(OCc3cc(Cl)cc(Cl)c3)cccn2c1N(C)C(=O)c1ccc(OC)cc1	.	.	.	22.3	.
O=S(=O)(c1ccc(S(=O)(=O)N2CCCC2)cc1)N1CCCCCC1	-4.7	1.8	-1.9	-11.9	-2.5
Cc1ccccc1-c1nc2sc3c(c2c(=O)n1N)CCCC3	-7.7	-2.0	-1.8	53.8*	-50.2
COc1ccc(C(=O)NNC(=S)NC(=O)/C=C/c2cccs2)cc1	-3.7	0.6	.	53.7*	-3.1
COc1ccccc1C(=O)NNC(=O)c1cccc(O)c1	.	9.0	.	50.0*	.
